The conditions of assay [1]: Ebola virus entry assay, blue channel fluorescence.
The conditions of assay [2]: Ebola virus entry assay, green fluorescence channel.
For assay [3] the following is noted: Ebola virus entry assay, ratio channel readout.
For assay [4] the following is noted: Ebola virus entry assay, blue channel fluorescence. The source holds these as a separate data set.
The nature of assay [5]: qHTS profiling for inhibitors of Plasmodium falciparum (DD2) proliferation (AID 743323; call rule not given here). Particulars: lower = more inhibition; at 28.7 µM (top of the series). The method in brief: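 1536-well qHTS; infected RBCs 0.3% parasitemia/2.5% Hct final; cpd 72 h 37 C 5% CO2; lysis buffer + SYBR Green I, o/n RT dark; FI 485/535; norm. to 0.29 uM artemisinin and DMSO, plate-stack corrected.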
(In general: qHTS replaces the single test concentration by a dilution series.)

Assay [6] in a line: qHTS profiling of the MIPE4 collection as inhibitors of Plasmodium falciparum (3D7) proliferation (AID 743344; call rule not given here;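 also: scaled between DMSO vehicle wells and 0.29 µM artemisinin as full inhibition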). The note with it: P. falciparum 3D7 in erythrocytes, SYBR Green DNA fluorescence, 72 h; at 28.5 µM (top of the series) unless noted. The method in brief:
(§1)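 Parasite DNA was quantified by SYBR Green I fluorescence (ex 485, em 535 nm) after overnight lysis in saponin/Triton buffer at room temperature. Cultures at 0.3% parasitemia and 2.5% hematocrit were first exposed to compound for 72 h at 37 C; signals were normalised to artemisinin (0.29 uM) and vehicle wells.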

Assay [7] is described as follows: qHTS profiling of the MIPE4 collection as inhibitors of Plasmodium falciparum (DD2) proliferation (AID 743345; call rule not given here). The note with it: P. falciparum Dd2 in erythrocytes, SYBR Green DNA, 72 h; at 28.5 µM (top of the series) unless noted. The method in brief: as §1
Assay [8] in a line: qHTS profiling of the MIPE4 collection as inhibitors of Plasmodium falciparum (DD2) proliferation (Rep 2) (AID 743346; call rule not given here). The note with it: P. falciparum Dd2 in erythrocytes, SYBR Green DNA, 72 h; at 28.5 µM (top of the series) unless noted. The method in brief: as §1
Assay [9] is described as follows: qHTS profiling of the MIPE4 collection as inhibitors of Plasmodium falciparum (HB3) proliferation (AID 743347; call rule not given here;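 also: plate controls were DMSO vehicle wells for no effect and artemisinin wells for full effect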). The note with it: P. falciparum HB3 in erythrocytes, SYBR Green DNA, 72 h; at 28.5 µM (top of the series) unless noted. In short, it runs like this:
as §1

Where “and” joins values, the source holds several entries; their conditions need not be identical. Equal entries are not always repeated. For part of these data: Measured potencies and affinities stand elsewhere. Calls of active or inactive are those of the source.

On to `NS(=O)(=O)c1cc2c(cc1C(F)(F)F)NC(Cc1ccccc1)NS2(=O)=O` (stereo not drawn), for which the call in [1], in [2], in assay [3] and in [4] was inactive.
On to `CCn1cc(C(=O)O)c(=O)c2cc(F)c(N3CCNC(C)C3)c(F)c21` (stereo not drawn), for which the compound was called inactive in [1], in assay [2], in [3] and in assay [4].
Take `CCc1cc(C(N)=S)ccn1`: the compound was called inactive in assay [1], in assay [2], in assay [3] and in [4].
As for `O=C1CN(/N=C/c2ccc([N+](=O)[O-])o2)C(=O)N1`, the result in assay [1], in assay [2], in assay [3] and in [4] was inactive.
As for `N#Cc1ccc(C(c2ccc(C#N)cc2)n2cncn2)cc1`, the compound was called inactive in [1], in [2] and in assay [3].
Take `CC(C)(S)[C@@H](N)C(=O)O`: the result in [1], in assay [2] and in assay [3] was inactive.
On to `CC1COc2c(N3CCN(C)CC3)c(F)cc3c(=O)c(C(=O)O)cn1c23` (stereo not drawn), for which the call in [1], in assay [2], in [3] and in [4] was inactive.
On to `Cc1c(N)nc([C@H](CC(N)=O)NC[C@H](N)C(N)=O)nc1C(=O)N[C@H](C(=O)N[C@H](C)[C@@H](O)[C@H](C)C(=O)N[C@H](C(=O)NCCc1nc(-c2nc(C(=O)NCCCCN=C(N)N)cs2)cs1)[C@@H](C)O)[C@@H](O[C@@H]1O[C@@H](CO)[C@@H](O)[C@H](O)[C@@H]1O[C@H]1O[C@H](CO)[C@@H](O)[C@H](OC(N)=O)[C@@H]1O)c1cnc[nH]1`, for which the compound was classed as inactive in assay [1], in assay [2] and in assay [3].
With `NC(N)=Nc1nc(CSCC/C(N)=N/S(N)(=O)=O)cs1`, the compound was classed as inactive in assay [1], in assay [2] and in assay [3].
On to `CCN(CC)C(=O)/C(C#N)=C/c1cc(O)c(O)c([N+](=O)[O-])c1`, for which the compound was classed as inactive in assay [1], in assay [2], in assay [3] and in assay [4].
As to `NCC[C@H](O)C(=O)N[C@@H]1C[C@H](N)[C@@H](O[C@H]2O[C@H](CN)[C@@H](O)[C@H](O)[C@@H]2O)[C@H](O)[C@@H]1O[C@H]1O[C@H](CO)[C@@H](O)[C@H](N)[C@@H]1O`, the compound was called inactive in assay [1], in assay [2], in assay [3] and in assay [4].
Regarding `COc1cc(C(=O)NS(=O)(=O)c2ccccc2C)ccc1Cc1cn(C)c2ccc(NC(=O)OC3CCCC3)cc12`, the result in assay [1], in assay [2], in [3] and in assay [4] was inactive.
For `COCC1=C(C(=O)OC(C)OC(=O)OC(C)C)N2C(=O)[C@@H](NC(=O)/C(=N\OC)c3csc(N)n3)[C@H]2SC1` (stereo partly drawn), the call in assay [1], in assay [2] and in assay [3] was inactive.
Consider `CN1C(=O)OC(C)(C)C1=O`, for which the result in assay [1], in assay [2] and in assay [3] was inactive.
Consider `C[C@](N)(Cc1ccc(O)cc1)C(=O)O`, for which the outcome in assay [1], in assay [2], in [3] and in assay [4] was inactive.
With `O=P1(N(CCCl)CCCl)NCCCO1` (stereo not drawn), in assay [5], the activity, percent of control is 108% and 125%.
In assay [6], `COc1cc(OC)c(OC)cc1C=O` displayed a parasite growth, % of DMSO control of 98%. Moreover, the parasite growth remaining, % of DMSO control (lower = more inhibition) in assay [7] was found to be 89%. Besides, in assay [8], the parasite growth, % of control (lower = inhibition) stood at 110%. The compound further displayed a growth, % of control in assay [9] of 102%.
Consider `C[C@]12CCC(=O)C=C1CC[C@@H]1[C@H]3CC[C@](C)(O)[C@@]3(C)CC[C@@H]12`, for which the parasite growth, % of DMSO control in [6] was 70.7% [at 57.5 µM]. This compound also had a parasite growth remaining, % of DMSO control (lower = more inhibition) in assay [7] of 94.5% [at 57.5 µM]. The parasite growth, % of control (lower = inhibition) in assay [8] stood at 65.8% [at 57.5 µM]. This compound also had a growth, % of control in [9] of 84.5% [at 57.5 µM].

The values are drawn from PubChem BioAssay (NCATS).
